Test results published in the supplement of paper PMC6555819.

Tests used:
Assay in all cases: PBM binding z-score (relative to random genomic background probes); higher = stronger binding; sequences stand for … in GC…GCGATTGACAGCGTAGAATGAAGG
[1] = system: PPARg:RXRa DBDmut IVT, anti-RXR (DBD mutation: RXRa K156A/R161A, NR concentration 270 nM, RXRa partner concentration 90 nM)
How it was run: (§1)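 Ligand-free nuclear receptor dimers were bound for 1 h to custom Agilent 4×180K protein-binding microarrays. Detection used antibodies against each partner (one per run). Binding z-scores rest on regression-normalized fluorescence, with random background probes as the reference.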

[2] = system: PPARg:RXRa IVT, anti-PPARg (NR concentration 270 nM, RXRa partner concentration 90 nM)
How it was run: as §1

[3] = system: PPARg DBDmut:RXRa IVT, anti-PPARg (DBD mutation: PPARg1 K132A/R137A, NR concentration 270 nM, RXRa partner concentration 90 nM)
How it was run: as §1

[4] = system: PPARg DBDmut IVT, anti-PPARg (DBD mutation: PPARg1 K132A/R137A, NR concentration 270 nM)
How it was run: as §1

[5] = system: PPARg homodimer (NR concentration 180 nM)
How it was run: as §1

[6] = system: PXR:RXRa (NR concentration 270 nM, RXRa partner concentration 90 nM)
How it was run: as §1

[7] = system: PXR homodimer (NR concentration 270 nM)
How it was run: as §1

[8] = system: RARa:RXR (NR concentration 270 nM, RXRa partner concentration 90 nM)
How it was run: as §1

[9] = system: RARa homodimer (NR concentration 270 nM)
How it was run: as §1

[10] = system: RARb:RXRa (NR concentration 270 nM, RXRa partner concentration 90 nM)
How it was run: as §1

Sequence	PBM binding z-score [1]	PBM binding z-score [2]	PBM binding z-score [3]	PBM binding z-score [4]	PBM binding z-score [5]	PBM binding z-score [6]	PBM binding z-score [7]	PBM binding z-score [8]	PBM binding z-score [9]	PBM binding z-score [10]
GCTTACGGGTCAAAGGTTTTAGCATGAATAGAAT	4.96	5.14	1.91	1.07	3.2	4.06	0.129	5.58	0.298	3.98
TCTATAAGTTGATTAGGGCAACCGAAACAGCGGA	2.11	1.45	0.91	0.949	0.532	0.227	0.561	0.489	0.661	1.13
TGTGAAAGTTCAAAGGTAACGTAAGTATCCACAC	-0.131	3.37	1.69	1.46	2.73	5.64	4.19	6.09	1.81	4.74
ATCACTAGGTAACAAGTTCAGTGAAAGAGAGGAC	5	4.3	1.27	0.914	1.31	1.95	2.35	0.935	1.41	1.8
ATTAGTTGGTCAGCTGAGGTCACACACAATTCGG	2.22	3.28	0.989	1.49	3.67	5.59	2.59	4.84	2.74	3.72
GCTCGGAGGACAAGGTTAGAGCTTTGTCCGTAGA	-0.578	-0.435	-1.46	-0.888	-0.772	-0.186	-0.847	-0.266	-1.1	1.45
TAGCCTAGGTCATTCAGGGGCCATTATAGAAAGC	1.86	3.06	0.753	0.98	2.02	3.3	0.128	3.79	0.894	3.98
CGAACGAGGGCATGAGTTGATTGCAAATGCCGAT	2.89	1.87	-0.365	-0.273	0.304	0.676	0.4	0.51	-0.117	1.96
AGTCAAAGTTCACTAGGTAACTTAAGATTCAGCT	2.47	4.8	2.06	1.17	1.24	4.02	2.95	3.07	1.01	4.73
TAGCCTAGGTCACGCGGGCCAGTATAGTGTCGGC	2.95	4.27	-0.0213	0.00762	1.6	1.84	-0.691	3.32	-0.183	4.33
ACTCAGAGGACAAAGGTCAGAGCTACGCCAGTGA	1.49	3.79	-0.0394	-0.208	3.47	4.07	0.501	5.53	1.81	4.71
TCTTGTTGATCAAGCAGGTTAAGAAAGCCTGAGT	1.34	0.182	-0.406	0.392	0.2	0.29	0.159	0.176	-0.0111	0.317
ATATGTAGGTTAACGGTCATTCAGGTTGGTTCGC	8.01	8.1	3.09	2.01	2.2	1.84	0.701	2.01	0.573	2.41
CGAACTAGGCCATCCAGGACAGTGAATACATTGA	6	5.51	0.953	0.808	0.048	-0.289	-0.148	0.254	0.507	0.809
GCATATAGCTAATACAAGGTGAAAGTCCGATTGT	0.11	0.315	0.87	-0.0254	0.259	0.262	0.241	0.651	0.533	0.107
AGAACGAGGGCAATGATTTGATAGCACGGGTGGC	3.4	2.89	0.782	0.14	0.437	0.447	0.328	0.36	0.605	1.95
CAAACTGGGTCAAGGTCAAAGTCGGTTTGTGCCA	8.04	8.43	4.25	1.48	4.04	5.26	2.48	5.2	1.14	4.95
GCTAGTTGGTCAGGAAAAGGTCACACACCGGTCG	0.896	2.59	-0.101	0.0698	5.18	4.97	1.13	5.97	3.68	4.17
AGAACGAGGGCAATGTGTTGATAGCACGGGTGGC	3.49	2.88	0.318	-0.0765	0.0511	0.325	0.276	0.248	-0.364	2.05
AATACAGGGGCACTAGGCCAGAGTAGGTACGAAT	2.1	3.75	0.831	0.38	0.784	-0.286	-0.158	-0.2	-0.664	1.16
CCGAGTAGGTTAGGGGGCATTCAGGCAACGGTGA	2.55	4.72	4.62	4.7	2.25	2.19	1.47	2.41	0.807	2.11
CTCGAAAGGTCGGTTGACGTGAGTATACGGATAA	0.129	0.68	0.821	0.0479	0.644	1.01	-0.25	1.5	-0.0456	2.91
AGAATGAGGTTATTAAGATGAGGGAATTGCGGTC	2.83	1.97	1.19	0.341	1.28	1.03	0.85	1.22	1.23	1.41
TAGCCAAGGTCATGCGGGCCAGTATAGTGTCGGC	1.6	3.47	1.13	0.504	1.92	4.35	1.1	4.48	0.0818	5.09
TATACAGGGTCAAAGGCCAGACTACGAATGTCGA	2.56	5.03	3.07	1.98	2.4	4.42	0.626	6.23	1.41	4.56

Sequence	PBM binding z-score [1]	PBM binding z-score [2]	PBM binding z-score [3]	PBM binding z-score [4]	PBM binding z-score [5]	PBM binding z-score [6]	PBM binding z-score [7]	PBM binding z-score [8]	PBM binding z-score [9]	PBM binding z-score [10]
ATCGAAAGTTCGACGAGGTGAGTATACACCGTTT	-0.191	0.687	0.332	1.16	0.996	1.42	2.24	1.03	-0.0858	2.32
AGAATGAGGTTAAGGTCAGGGAAACAGAATACAT	3.24	4.55	1.51	0.964	3.35	3.77	1.59	4.47	2.44	4.27
TAGCCTAGGTCATCCAGGGGCCAGTATAGAAAGC	1.23	2.73	0.724	-0.3	1.93	2.6	-0.246	3.55	0.127	3.98
AGAATGAGCTTAAGATCAGGGAAACAGAATACAT	-0.826	-0.493	0.133	0.568	-0.142	-0.393	-0.0876	0.0208	-0.0937	-0.502
CGTCCAAGGCCAATGCTAGGTCAGTGAAAGCATT	-0.0283	0.421	-0.963	-1.46	0.131	0.224	-0.267	0.552	-1.03	2.19
TCGAGTATGTTAGGGGCATTCAGAATGGCGTCGA	0.969	-0.000912	-0.506	-1.16	-0.24	0.712	0.579	0.48	0.135	0.606
CAGCCTAGGGCAGGGCCAGTATAGGAGGAACGTT	-0.842	-0.372	-2.01	-1.9	-1.39	-1.13	-0.815	-0.853	-0.656	0.716
CCAGACAGGTGAGAAGGCAACTCAGCCTCGATTA	0.42	0.413	-0.447	-0.637	0.166	-0.0948	-0.133	-0.209	0.0696	0.272
CAGCCTAGGTCAGGACCAGTATAGGAGGAACGTT	1.07	1.37	-0.507	-1.17	0.861	0.277	-0.104	0.885	0.139	3.26
CCGGCTGGGGCAGAAAGGTTACCATACCATCCGG	-0.851	-0.138	-1.63	-1.34	0.44	0.704	-0.199	1.52	-0.576	1.85
TCTTGTAGATCAAAGGTTAAAAAAGCCGAAGCCT	2.16	3.58	0.744	0.625	1.22	2.17	0.0944	3.21	0.327	1.69
TGAATGAGGTTAAAGATCAGCGAACGTGGCGTCG	2.09	3.38	1.34	0.131	0.5	1.89	-0.0611	2.82	-0.162	1.88
ATCTCTAGATAAAGTTCAGTGAAAGATCGATAGA	-0.492	0.294	0.931	0.898	0.994	1.36	1.39	0.786	1.06	2.17
GCGACTGGGGCATCACCAGGTTACCATAACTTAA	3.65	3.39	-0.477	-0.785	0.0676	0.244	-0.357	0.695	-0.656	0.96
ACTATTAGTTGAGACCAGGGCAACCGATAGGTTG	0.0901	0.557	0.284	0.911	-0.00507	0.204	0.236	0.191	0.419	0.628
ATCGAAAGGTCGTAAGGTGAGTATACAGAAAGGC	0.287	2.13	1.43	1.06	2.31	2.96	0.735	4.21	0.848	3.72
CCTAGCAGGCCAGGGACACTCAAGCATTTCGCTT	0.0615	-0.258	-0.983	-1.15	-0.379	-0.644	-0.46	-0.225	-0.182	0.347
CGTCCAAGGTCAAAGGTCTGTGAAGAGATGACGG	3.5	4.39	1	0.0198	3.15	4.82	1.13	6.06	0.626	5.4
ACTCGGAGGACAAAGGTCAGAGCGACGCCAGTGA	0.874	3.53	-0.107	-0.757	3.73	4.04	0.438	4.89	0.829	4.57
TCTATTAATTGAAGGGCAACCGACGAGTCCGTTT	2.49	0.956	0.163	1.02	1.56	0.915	1.96	0.829	1.43	1.45
TAGCCTAGGTCATGTGGGCCAGTATAGTGTCGGC	1.81	3.41	-0.502	-0.513	0.832	1.47	-0.447	2.33	-0.278	3.81
AGAATGAGGTTACCAAAGATCATGGAAACGCTTG	3.74	3.68	0.737	0.847	0.294	1.8	0.0925	2.58	0.108	2.11
ATCTCTAGGTAACCAAGTTTAGTGAATGCCGAAC	3.62	2.79	0.887	1.75	0.787	0.564	0.333	0.55	1.08	0.627
TCAGACAGGTGAAGGTAATTCAGGTACGCAGTCG	2.77	1.13	0.166	0.166	1.05	0.684	0.0937	1.21	0.385	1.08
